We go through 56 compounds from PubChem BioAssay AID449762 (Southern Research Specialized Biocontainment Screening …, 2010).

About 1,900 (0.58%) of roughly 330,000 compounds were called active. Roughly 4% stayed inconclusive and do not appear here. Only a sample is shown. Results with a measured potency or affinity are listed apart. A number with no mark means an inactive call. No stated cut-off is given here; in the data, inconclusive means inhibition above about 70% without an active follow-up result; inactive means below that.

The nature of this experiment: M. tuberculosis growth inhibition, HTS (AID 449762).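 Further: bacterial growth assessed after seven days of incubation.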 The following applies: M. tuberculosis H37Rv growth inhibition, 7H9 media; at 25 µM; hits give high values.
One may read the inhibition as the drop in the measured response relative to a control, in per cent. Take `O=C(NCC(c1cccnc1)N1CCN(c2ccc(F)cc2)CC1)Oc1ccccc1` (stereo unspecified): the inhibition was -8.33%.
The same measure for `CCc1cccc(NC(=O)CCCN2C(=O)NC(C)(C)C2=O)c1`: -11.7%; for `C[C@@H]1CCCCCCCCC(=O)OCCN(C(=O)OC(C)(C)C)[C@H](C)CCCCCCCCC(=O)OCCN1C(=O)OC(C)(C)C`: 3.06%.
Under `C[C@@H]1CCCCCCCCC(=O)OCCN(C(=O)OC(C)(C)C)[C@H](C)CCCCCCCCC(=O)OCCN(C(=O)OC(C)(C)C)[C@H](C)CCCCCCCCC(=O)OCCN(C(=O)OC(C)(C)C)[C@H](C)CCCCCCCCC(=O)OCCN1C(=O)OC(C)(C)C` stands -0.93%; under `COc1ccc(N2CCN(C(=O)CCNS(=O)(=O)c3ccc(C)cc3)CC2)cc1`, -1.98%.
Under `C[C@H](NC(=O)N1CCn2c1nc1ccccc12)C(=O)N1CCCCC1` stands -4.78%.
For `CN(CCOc1ccccc1)C(=O)C1CCC(=O)N(CCCN2CCOCC2)C1` (stereo unspecified), the inhibition was 14.5%.
The same measure for `Nc1nc2ccccc2n1CCOc1ccc(F)cc1`: 41.5%; for `Nc1nc2ccccc2n1CCOc1ccc(Cl)cc1`: 9.81%; for `CN(C)S(=O)(=O)c1cc(NC(=O)CN2CCN(c3ccccc3)CC2)ccc1Cl`: 1.87%.
Under `CN=C1NN=C(c2cc(C)n(-c3c(C)n(C)n(-c4ccccc4)c3=O)c2C)CS1` stands 10.5%; under `Cc1cc(C2=NNC(=NC3CC3)SC2)c(C)n1-c1c(C)n(C)n(-c2ccccc2)c1=O`, 0.5%; under `CCN=C1NN=C(c2c[nH]c3ccccc23)CS1`, 0.3%.
Regarding `c1ccc2c(C3=NNC(=NC4CC4)SC3)c[nH]c2c1`, the inhibition was -4.02%.
Under `COc1ccc(CC(=O)Nc2ccc(C#N)c(Cl)c2)cc1S(=O)(=O)N1CCOCC1` stands 3.7%; under `COc1ccnc(Oc2ccc(F)cc2)c1C(=O)N/C=N/OCc1cccc(F)c1`, 24.6%.
Take `C=C(C)CSc1nnc2n(C)c(=O)c3c4c(sc3n12)CCC4`: the inhibition is 4.7%.
Under `CC(C)(C)C1CCc2c(sc3nc(SCC(=O)O)nc(N)c23)C1` (stereo unspecified) stands 6.02%.
The same measure for `NC(=O)CSc1nc(N)c2c3c(sc2n1)CCCCC3`: 42.6%.
The same measure for `Cc1nc(N2CCN(C(=O)c3cnccn3)CC2)c2c3c(sc2n1)CC(C(C)(C)C)CC3` (stereo unspecified): -2.07%; for `CCCSc1nnc2n(C)c(=O)c3c4c(sc3n12)CCC4`: 9.4%.
In the case of `CC(=O)N1CCN(c2nc(C)nc3sc4c(c23)CCC(C)C4)CC1` (stereo unspecified), the inhibition was -0.41%.
Under `CC(C)(C)[C@H]1COC(=O)[C@@H](Cc2ccc(F)cc2)C/C=C\C[C@@H](CC(=O)N[C@@H](CO)Cc2ccccc2)C(=O)N1` stands -8.38%; under `Cc1cc(OCC(=O)NCCCN2CCOCC2)c2c(C)cc(=O)oc2c1`, 3.65%; under `O=C(Cc1c(Cl)cccc1Cl)N1CCN(Cc2ccccc2)CC1`, 7.3%.
In the case of `C/C(=N\NC(=O)c1ccc(Cn2cc(Br)cn2)o1)c1cccc(NC(=O)C(C)(C)C)c1`, the inhibition is -8.27%.
The same measure for `COc1cccc(CN(C)CC(=O)Nc2ccccc2C(=O)Nc2ccccc2)c1OC`: -3.55%.
With `CN(CC(=O)Nc1ccc(F)cc1)C(=O)COC(=O)c1cc(S(=O)(=O)N(C)C)ccc1N1CCCC1`, the inhibition is 0.17%.
Under `Cc1cc(C)c2cc(C(=O)Nc3ccc4c(c3)OCO4)[nH]c2c1` stands -1.94%.
The same measure for `CCc1ccc2[nH]c(C(=O)Nc3ccc(C)c(F)c3)cc2c1`: 6.38%; for `Cc1cccc(NC(=O)C2CCN(S(=O)(=O)c3c(C)noc3C)CC2)c1`: 8.96%; for `c1cc[n+](CCCC[n+]2ccccc2)cc1`: -7%.
Under `c1cc[n+](CCC[n+]2ccccc2)cc1` stands 1.9%; under `O=C(Nc1ccc(F)cc1)c1cnc(-c2ccccc2)nc1-c1ccccc1`, -11.2%.
Turning to `CCCOc1ccc2[nH]c(C(=O)N/N=C/c3cc(OC)c(OC)c(OC)c3)cc2c1`, the inhibition is 4.27%.
The same measure for `CCOc1ccc(CCNC(=O)Cc2ccc(NC3=NC4CS(=O)(=O)CC4S3)cc2)cc1` (stereo unspecified): -10.9%; for `COCCn1c(=NC(=O)CSC(C)=O)sc2cc(OC)ccc21`: -1.47%; for `CS(=O)(=O)c1ccc(C(=O)NC(Cc2ccccc2)c2ccccc2)cc1` (stereo unspecified): -2.61%.
Under `CS(=O)(=O)c1ccc(C(=O)NCc2ccccc2F)cc1` stands -1.2%; under `Cn1cc(C(=O)N2CCCCC2)c2ccccc21`, 5.24%.
The same measure for `CCCCC[C@@H]1C=C(C(=O)O)[C@H](c2cccc(C)c2)N1S(=O)(=O)c1ccc(C)cc1`: 9.09%; for `S=C(NCCNC(=S)Nc1ccccc1)Nc1ccccc1`: -0.85%; for `COc1ccc(C(CNc2nc(-c3cccnc3)nc3ccccc23)N(C)C)cc1` (stereo unspecified): -3.31%.
Consider `COC(=O)C1=C(C)N(C)C(=S)NC1c1c(OC)ccc2ccccc12` (stereo unspecified), for which the inhibition is 8.17%.
The same measure for `O=C1NCN(c2ccccc2)C12CCN(c1nnnn1-c1ccccc1)CC2`: -2.38%; for `O=C1NCN(c2ccccc2)C12CCNCC2`: -2.9%.
The same measure for `COc1ccc(S(=O)(=O)N(C)CC(=O)NC2CCCC2)cc1OC`: -0.73%.
Consider `Cc1ccc(-c2ccccc2NC(=O)C2C3C=CC(C3)C2C(=O)O)o1` (stereo unspecified), for which the inhibition was 3.02%.
The same measure for `CC(=O)Nc1cccc(NC(=O)C2C3C=CC(C3)C2C(=O)O)c1` (stereo unspecified): 1.17%; for `CCCCOc1ccc(C(=O)N2CCN(c3ccc(N4CCOCC4)nn3)CC2)cc1`: 37.3%; for `CNC1=C([N+](=O)[O-])CC([N+](=O)[O-])=C(N2CCNCC2)N1C`: 1.39%.
Consider `Cc1nn(Cc2ccccc2)c(Cl)c1C(=O)OCC(=O)NC(=O)NC12CC3CC(CC(C3)C1)C2`, for which the inhibition is 3.45%.
Under `CC1CCc2nc3ccccc3c(C(=O)OCC(=O)NC3CCS(=O)(=O)C3)c2C1` (stereo unspecified) stands 9.92%.
Under `Cc1c2ccccc2nc2ccccc12` stands 21.6%.
Under `CCOC(=O)c1cc(-c2ccc(N3CCOCC3)cc2)nn1-c1ccc(F)cc1F` stands 30.5%.
For `CCOC(=O)c1cc(-c2ccc(N3CCOCC3)cc2)nn1-c1ccccc1C(=O)O`, the inhibition is -2.68%.
